Compounds without any hit were thinned out: in the full panel of roughly 83,000, 20% have a hit.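 Testing used 96-well plates and a 48-hour single-concentration exposure. Example: -40 means 40% of the starting cells died.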 Activity calls are given as the source filed them. The calls were made as follows: active = growth percent below 10; inactive = the rest.
Assays:
Experiment in all cases: NCI-60 one-dose screen, 48 h (100 = growth as untreated, 0 = no growth, -100 = all killed)
Settings in all cases: 10 µM unless noted
T-47D breast = system: T-47D breast
BT-549 breast = system: BT-549 breast
MDA-MB-435 melanoma = system: MDA-MB-435 melanoma
SW-620 colon = system: SW-620 colon
MCF7 breast = system: MCF7 breast
HCT-116 colon = system: HCT-116 colon
HCC-2998 colon = system: HCC-2998 colon
KM12 colon = system: KM12 colon

Measured: growth

CN(C)CC(C(=O)c1ccccc1)c1ccccc1 (configuration not stated)
active: SW-620 colon -61.9% | HCT-116 colon -94.7%
inactive: T-47D breast 66.6% | BT-549 breast 23.3% | MDA-MB-435 melanoma 23.1% | MCF7 breast 10.5% | HCC-2998 colon 74.9% | KM12 colon 10.8%

Cc1ccc(S(=O)(=O)c2nc(-c3ccccc3)oc2S(C)(=O)=O)cc1
inactive: BT-549 breast 53.4% | MDA-MB-435 melanoma 59.4% | HCC-2998 colon 97.4% | KM12 colon 76.4%
active: T-47D breast -42.6% | SW-620 colon -29.2% | MCF7 breast 3.86% | HCT-116 colon -61.8%

CCOC(=O)NNC(=S)Nc1ccccc1
inactive: T-47D breast 113% | BT-549 breast 103% | MDA-MB-435 melanoma 94.9% | SW-620 colon 110% | MCF7 breast 100% | HCT-116 colon 104% | HCC-2998 colon 117% | KM12 colon 106%

O=C(CSc1nc2ccccc2[nH]1)Nc1ccc(-c2nc3ccccc3s2)c(Cl)c1
inactive: BT-549 breast 47.4% | MDA-MB-435 melanoma 13.2% | SW-620 colon 22.1% | HCC-2998 colon 95.3%
active: T-47D breast -12.7% | MCF7 breast 6.26% | HCT-116 colon -90.2%

Cc1cc(C)n(-c2nnc3n2N=C(c2ccc(-c4ccccc4)cc2)CS3)n1
inactive: T-47D breast 48.7% | BT-549 breast 48.7% | SW-620 colon 36.7% | MCF7 breast 28% | HCT-116 colon 41.8% | HCC-2998 colon 76.8% | KM12 colon 53%
active: MDA-MB-435 melanoma -7.2%

C=C[C@@H]1C[C@@H]2Cc3c(C)cc(C)cc3N1O2
inactive: T-47D breast 115% | BT-549 breast 112% | MDA-MB-435 melanoma 101% | SW-620 colon 102% | MCF7 breast 97.6% | HCT-116 colon 104% | HCC-2998 colon 103% | KM12 colon 104%

CCCCCCN1CSC(=S)N(CCCCCC)C1
inactive: T-47D breast 96.4% | BT-549 breast 100% | MDA-MB-435 melanoma 97.6% | SW-620 colon 94.2% | MCF7 breast 102% | HCT-116 colon 86% | HCC-2998 colon 96.6% | KM12 colon 103%

Cc1ccc(-c2cc3nc(C(Cl)Cl)nc(-c4ccccc4C)n3n2)cc1
active: MDA-MB-435 melanoma -2.12%
inactive: T-47D breast 49.7% | BT-549 breast 88.7% | SW-620 colon 46.1% | MCF7 breast 70.3% | HCT-116 colon 49.6% | HCC-2998 colon 81.8% | KM12 colon 26.1%

COc1cccc(-c2nc3sccn3c2-c2ccnc(NCCCNS(=O)(=O)c3ccc(F)cc3)c2)c1
active: T-47D breast -3.13%
inactive: BT-549 breast 13% | MDA-MB-435 melanoma 19.1% | SW-620 colon 41.7% | MCF7 breast 31.8% | HCT-116 colon 25.5% | HCC-2998 colon 61.5% | KM12 colon 21%

CN1C=CN(Cc2ccc(-c3ccccn3)nc2)[CH-]1.CN1C=CN(Cc2ccc(-c3ccccn3)nc2)[CH-]1.[Au+3]
active: MCF7 breast 9.07% | HCT-116 colon 1.98%
inactive: T-47D breast 40.2% | BT-549 breast 31.1% | MDA-MB-435 melanoma 30.6% | SW-620 colon 36.2% | HCC-2998 colon 25.3% | KM12 colon 24.9%

O=C1CCCCC1(c1ccccc1)c1ccccc1
inactive: T-47D breast 95% | BT-549 breast 114% | MDA-MB-435 melanoma 101% | SW-620 colon 101% | MCF7 breast 105% | HCT-116 colon 98.4% | HCC-2998 colon 92.2% | KM12 colon 100%

COc1ccc2c(c1)[nH]c(=O)c1c3cccc(F)c3cn21
inactive: T-47D breast 63.9% | BT-549 breast 42.8% | SW-620 colon 27.2% | MCF7 breast 22.3% | HCT-116 colon 24.6% | HCC-2998 colon 31.9%
active: MDA-MB-435 melanoma -51.9% | KM12 colon 8.44%

Cc1ccc(S(=O)(=O)n2cc(C(=O)C(=O)N3CCOCC3)c3ccccc32)cc1
inactive: T-47D breast 74.8% | BT-549 breast 87.5% | MDA-MB-435 melanoma 104% | SW-620 colon 101% | MCF7 breast 99.4% | HCT-116 colon 87.1% | HCC-2998 colon 99.6% | KM12 colon 98.7%

COC(=O)c1cccc2c1N(C)c1c(cccc1C(=O)OC)CC2
inactive: T-47D breast 95.6% | BT-549 breast 112% | MDA-MB-435 melanoma 101% | SW-620 colon 105% | MCF7 breast 108% | HCT-116 colon 104% | HCC-2998 colon 97.4% | KM12 colon 101%

Cc1nc2ncccc2nc1Nc1ccc(S(=O)(=O)Nc2ccccn2)cc1
inactive: T-47D breast 91.2% | BT-549 breast 83.3% | MDA-MB-435 melanoma 109% | SW-620 colon 102% | MCF7 breast 92.7% | HCT-116 colon 92% | HCC-2998 colon 99.5% | KM12 colon 97.8%

O=C(NCc1cn(Cc2cccc(Oc3ccccc3)c2)nn1)c1cccnc1Nc1ccc(F)cc1
inactive: T-47D breast 83.1% | BT-549 breast 86.6% | SW-620 colon 44.7% | MCF7 breast 24% | HCT-116 colon 32.8% | HCC-2998 colon 62.7% | KM12 colon 34.4%
active: MDA-MB-435 melanoma -11.7%

From PubChem BioAssay (NCI)
